According to PubChem BioAssay (NCATS):

test: Cell Proliferation Assay against the TMD8 Cell Line (AID 651645); conditions: TMD8 DLBCL cell line proliferation/viability; at 46.1 µM (top of the series)
Summary of the method: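 Luminescent ATP read-out (CellTiter-Glo, 15 min RT) after 48 h compound exposure of log-growing TMD8 cells at 37C; percent activity scaled between DMSO as 100% and 9.2 uM bortezomib final as 0%.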
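Note: cells exposed to compound for 48 h before reading.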

| Compound | viability (% of control) [%] |
| --- | --- |
| Cc1csc(-c2nnc(Nc3ccc(Oc4ncccc4-c4ccnc(N)n4)cc3)c3ccccc23)c1 | 4.09 |
| Cc1cc2c(cc1C1(c3ccc(C(=O)O)cn3)CC1)C(C)(C)CCC2(C)C | 79.3 |
| CCCCc1ccc(NS(=O)(=O)c2ccc(C)c(C(=O)N3CCN(c4cccc(C)c4C)CC3)c2)cc1 | 9.89 |
| Nc1ccc(-c2ccc3ncc4ccc(=O)n(-c5cccc(C(F)(F)F)c5)c4c3c2)cn1 | 9.02 |
| CCc1cc(-c2n[nH]c(C)c2-c2ccc3c(c2)OCCO3)c(O)cc1O | 38.2 |
| CN(C)CCCNC(=O)c1ccc(-c2cc(O)c3ncccc3c2)cc1 | 2.8 |
| O=C(Nc1ccc(OC(F)(F)F)cc1)c1sccc1NCc1ccnc2ccccc12 | 9.29 |
| CC(C)(C)c1[nH]cnc1C=c1[nH]c(=O)c(=Cc2ccccc2)[nH]c1=O | 1.63 |
| COc1ccc2c(c1)CC[C@H]1[C@@H]2CC[C@]2(C)[C@@H](NCCCCCCN3C(=O)C=CC3=O)CC[C@H]12 | 15.9 |
| Cc1ccc(C(=O)N(CCCN)[C@@H](c2nc3cc(Cl)ccc3c(=O)n2Cc2ccccc2)C(C)C)cc1 | 0.587 |
| Cc1c(C(=O)Nc2ccc(N3C[C@@H](C)O[C@@H](C)C3)nc2)cccc1-c1ccc(OC(F)(F)F)cc1 | 48.4 |
| CC1=C[C@@H]2[C@@H]([C@@H](O)C[C@@]3(C)[C@H]2C[C@@H](C)[C@]3(O)C(=O)CO)[C@@]2(C)Cc3cnn(-c4ccccc4)c3C=C12 | 0.486 |
| CCN(CC)CCCCNc1nc2cc(Cl)c(Cl)cc2nc1-c1ccc(-c2cccs2)s1 | 1.61 |
| COc1cccc(OC)c1-c1cc(C(=O)NC2(C(=O)O)C3CC4CC(C3)CC2C4)nn1-c1ccnc2cc(Cl)ccc12 (stereo not drawn) | 69 |
| CC(=O)NCCC(=O)N[C@@H](CCC(N)=O)C(=O)N[C@@H](CO)C(=O)N[C@@H](CCC(N)=O)C(=O)N[C@@H](CCC(N)=O)C(=O)N[C@H](C(=O)N[C@@H](Cc1ccccc1)C(=O)N[C@]1(C)CCCCCCC=CCCC[C@@](C)(C(=O)N[C@@H](CCC(N)=O)C(=O)N[C@@H](CC(N)=O)C(N)=O)NC(=O)[C@H](CC(C)C)NC(=O)[C@H](CC(C)C)NC(=O)[C@@H](CCCNC(=N)N)NC(=O)[C@H](Cc2c[nH]c3ccccc23)NC(=O)[C@H](CC(C)C)NC(=O)[C@H](CC(N)=O)NC1=O)[C@H](C)O | 22.4 |
| CC(=O)Nc1cccc(-n2c(=O)n(C3CC3)c(=O)c3c(Nc4ccc(I)cc4F)n(C)c(=O)c(C)c32)c1 | 0.993 |
| CCNC(=O)c1noc(-c2cc(C(C)C)c(O)cc2O)c1-c1ccc(CN2CCOCC2)cc1 | 7.59 |
| CC(C)Oc1cc(Nc2nc(N[C@@H](C)c3ccc(F)cn3)ncc2Cl)[nH]n1 | 0.843 |
| CCOC(=O)[C@@H](N)CCC(=O)N[C@@H](CSCc1ccccc1)C(=O)N[C@@H](C(=O)OCC)c1ccccc1 | 62.4 |
| O=C(O)Cc1cccc(OCCCN(Cc2cccc(C(F)(F)F)c2Cl)CC(c2ccccc2)c2ccccc2)c1 | 8.71 |
| CC(C)C[C@H](NC(=O)c1cc2ccccc2s1)C(=O)N1CCN(C(=O)[C@H](CO)NS(=O)(=O)c2ccc(Cl)cc2Cl)CC1 | -0.483 |
| COc1cc2nccc(Oc3ccc(NC(=O)Nc4cc(C)on4)c(Cl)c3)c2cc1OC | 6.06 |
| COc1ccc(CCN(C)CCCOc2ccc(S(=O)(=O)c3[nH]c4ccccc4c3C(C)C)cc2)cc1OC | 4.97 |
| CNC(=O)c1cc(COc2nnc(Nc3ccc(Cl)cc3)c3ccoc23)ccn1 | 39.7 |

test: Cell Proliferation Assay against the HBL1 Cell Line (AID 651646); conditions: HBL1 DLBCL cells; at 46.1 µM (top of the series)
Summary of the method: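 Luminescent ATP read-out (CellTiter-Glo) after 48 h compound exposure of HBL1 cells at 37 °C; percent activity was scaled between DMSO as 100% and 9.2 uM bortezomib (final) as 0%.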

| Compound | viability, percent of control [%] |
| --- | --- |
| Cc1csc(-c2nnc(Nc3ccc(Oc4ncccc4-c4ccnc(N)n4)cc3)c3ccccc23)c1 | 63.2 |
| Cc1cc2c(cc1C1(c3ccc(C(=O)O)cn3)CC1)C(C)(C)CCC2(C)C | 48.2 |
| CCCCc1ccc(NS(=O)(=O)c2ccc(C)c(C(=O)N3CCN(c4cccc(C)c4C)CC3)c2)cc1 | 6.19 |
| Nc1ccc(-c2ccc3ncc4ccc(=O)n(-c5cccc(C(F)(F)F)c5)c4c3c2)cn1 | 8.06 |
| CCc1cc(-c2n[nH]c(C)c2-c2ccc3c(c2)OCCO3)c(O)cc1O | 34.6 |
| CN(C)CCCNC(=O)c1ccc(-c2cc(O)c3ncccc3c2)cc1 | 31 |
| O=C(Nc1ccc(OC(F)(F)F)cc1)c1sccc1NCc1ccnc2ccccc12 | 26 |
| CC(C)(C)c1[nH]cnc1C=c1[nH]c(=O)c(=Cc2ccccc2)[nH]c1=O | 7.81 |
| COc1ccc2c(c1)CC[C@H]1[C@@H]2CC[C@]2(C)[C@@H](NCCCCCCN3C(=O)C=CC3=O)CC[C@H]12 | 33.1 |
| Cc1ccc(C(=O)N(CCCN)[C@@H](c2nc3cc(Cl)ccc3c(=O)n2Cc2ccccc2)C(C)C)cc1 | 1.66 |
| Cc1c(C(=O)Nc2ccc(N3C[C@@H](C)O[C@@H](C)C3)nc2)cccc1-c1ccc(OC(F)(F)F)cc1 | 32.3 |
| CC1=C[C@@H]2[C@@H]([C@@H](O)C[C@@]3(C)[C@H]2C[C@@H](C)[C@]3(O)C(=O)CO)[C@@]2(C)Cc3cnn(-c4ccccc4)c3C=C12 | 2.33 |
| CCN(CC)CCCCNc1nc2cc(Cl)c(Cl)cc2nc1-c1ccc(-c2cccs2)s1 | 1.92 |
| COc1cccc(OC)c1-c1cc(C(=O)NC2(C(=O)O)C3CC4CC(C3)CC2C4)nn1-c1ccnc2cc(Cl)ccc12 (stereo not drawn) | 3.08 |
| CC(=O)NCCC(=O)N[C@@H](CCC(N)=O)C(=O)N[C@@H](CO)C(=O)N[C@@H](CCC(N)=O)C(=O)N[C@@H](CCC(N)=O)C(=O)N[C@H](C(=O)N[C@@H](Cc1ccccc1)C(=O)N[C@]1(C)CCCCCCC=CCCC[C@@](C)(C(=O)N[C@@H](CCC(N)=O)C(=O)N[C@@H](CC(N)=O)C(N)=O)NC(=O)[C@H](CC(C)C)NC(=O)[C@H](CC(C)C)NC(=O)[C@@H](CCCNC(=N)N)NC(=O)[C@H](Cc2c[nH]c3ccccc23)NC(=O)[C@H](CC(C)C)NC(=O)[C@H](CC(N)=O)NC1=O)[C@H](C)O | 3.58 |
| CC(=O)Nc1cccc(-n2c(=O)n(C3CC3)c(=O)c3c(Nc4ccc(I)cc4F)n(C)c(=O)c(C)c32)c1 | 6.64 |
| CCNC(=O)c1noc(-c2cc(C(C)C)c(O)cc2O)c1-c1ccc(CN2CCOCC2)cc1 | 47.2 |
| CC(C)Oc1cc(Nc2nc(N[C@@H](C)c3ccc(F)cn3)ncc2Cl)[nH]n1 | 13.4 |
| CCOC(=O)[C@@H](N)CCC(=O)N[C@@H](CSCc1ccccc1)C(=O)N[C@@H](C(=O)OCC)c1ccccc1 | 89.4 |
| O=C(O)Cc1cccc(OCCCN(Cc2cccc(C(F)(F)F)c2Cl)CC(c2ccccc2)c2ccccc2)c1 | 12.9 |
| CC(C)C[C@H](NC(=O)c1cc2ccccc2s1)C(=O)N1CCN(C(=O)[C@H](CO)NS(=O)(=O)c2ccc(Cl)cc2Cl)CC1 | 3.69 |
| COc1cc2nccc(Oc3ccc(NC(=O)Nc4cc(C)on4)c(Cl)c3)c2cc1OC | 26.7 |
| COc1ccc(CCN(C)CCCOc2ccc(S(=O)(=O)c3[nH]c4ccccc4c3C(C)C)cc2)cc1OC | 7.05 |
| CNC(=O)c1cc(COc2nnc(Nc3ccc(Cl)cc3)c3ccoc23)ccn1 | 6.77 |
